The source of these data is PubChem BioAssay (NCI).

The panel holds about 83,000 compounds, 20% with a hit somewhere; the sample as a whole holds those more often.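 Negative percent growth values reflect cell death: -40 means 40% of the cells present at the start died, and -100 means all died.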 Unmarked numbers belong to inactive results. Calls of active or inactive are those of the source. How the source made its calls: active means growth percent below 10; inactive means the rest.

Some test systems named below: NCI-H23 lung; NCI-H226 lung; NCI-H322M lung; HOP-62 NSCLC; NCI-H460 lung; HOP-92 NSCLC; NCI-H522 lung; A549/ATCC NSCLC; 786-0 renal; COLO 205 colon.
Holding throughout (assay): NCI-60 one-dose screen, 48 h (100 = growth as untreated, 0 = no growth, -100 = all killed)
What all share (conditions): 10 µM

In the case of `Oc1[nH]c2ccccc2c1/C=c1/cc2c(c(-c3ccc(C(F)(F)F)cc3)n1)=Nc1ccccc1-2`, the growth with NCI-H23 lung was 71.1%; in the experiment on NCI-H226 lung it was 54.1%; in the experiment on NCI-H322M lung, 93.8%; in the experiment on HOP-62 NSCLC it was 85%; with NCI-H460 lung, 22%; in the experiment on HOP-92 NSCLC, 20.7%. Moreover, the growth in the experiment on NCI-H522 lung was 33.5%; in the experiment with A549/ATCC NSCLC it was 56.8%; in the experiment with 786-0 renal it was 66%; with COLO 205 colon, 33.9%.

`Cc1ccc(-c2cc(C(=O)Nc3ccc(S(=O)(=O)N4CCCCC4)cc3)[nH]n2)c(O)c1`: the growth in the experiment on NCI-H23 lung is 55.4%; with NCI-H226 lung, 76.5%; in the experiment on NCI-H322M lung, 89.3%; in the experiment on HOP-62 NSCLC, 90.7%; in the experiment with NCI-H460 lung, 51.6%; in the experiment with HOP-92 NSCLC, 56.1%. The growth is 72.1% in the experiment on NCI-H522 lung, 52.2% in the experiment on A549/ATCC NSCLC, 62.3% in the experiment with 786-0 renal and 55.3% with COLO 205 colon.

As for `CCCC(C)c1ccc(OCCCCCCN2CCNCC2)cc1` (stereo not given), the growth is 61.6% in the experiment with NCI-H23 lung; 89.3% in the experiment with NCI-H226 lung; 58.3% in the experiment with NCI-H322M lung; 66.6% in the experiment on HOP-62 NSCLC; 6.72% (active) with NCI-H460 lung; 25.1% in the experiment with HOP-92 NSCLC. The growth with NCI-H522 lung was 3.3% (active); in the experiment on A549/ATCC NSCLC, 39.7%; with 786-0 renal it was -21.1% (active); with COLO 205 colon it was -68.3% (active).

For the compound `c1ccc(COCC[P+](c2ccccc2)(c2ccccc2)c2ccccc2)cc1`, the growth was -10.1% (active) in the experiment on NCI-H23 lung; 28.5% in the experiment on NCI-H226 lung; 10.4% in the experiment on NCI-H322M lung; 22.1% in the experiment on HOP-62 NSCLC; 3.37% (active) in the experiment on NCI-H460 lung; -29.9% (active) in the experiment on HOP-92 NSCLC. The growth with NCI-H522 lung is -9.64% (active); in the experiment on A549/ATCC NSCLC, 8.47% (active); with 786-0 renal it was 16.9%; in the experiment on COLO 205 colon, -41.2% (active).

As for `COc1ccc2nc(-c3ccccc3)cc(C(C)=O)c2c1`, the growth with NCI-H23 lung is 89.8%; with NCI-H226 lung it was 87.6%; in the experiment with NCI-H322M lung it was 84.7%; in the experiment on HOP-62 NSCLC, 78.3%; with NCI-H460 lung, 99.1%; in the experiment on HOP-92 NSCLC it was 71.5%. For the same compound, the growth in the experiment with NCI-H522 lung was 80.9%; with A549/ATCC NSCLC, 100%; with 786-0 renal, 95.8%; with COLO 205 colon, 110%.

On to `Cc1ccc(S(=O)(=O)N2CCc3ccccc3CC2)cc1`, for which the growth is 54.5% in the experiment on NCI-H23 lung; 54.3% with NCI-H226 lung; 99% in the experiment with NCI-H322M lung; 97.9% in the experiment with HOP-62 NSCLC; 90.8% with NCI-H460 lung; 71.9% in the experiment with HOP-92 NSCLC. Further, the growth was 74.1% with NCI-H522 lung, 72.1% with A549/ATCC NSCLC, 79.3% with 786-0 renal and 81% with COLO 205 colon.

Turning to `O=C1/C(=C/c2ccc([N+](=O)[O-])s2)Oc2ccc(Cl)cc21`, the growth with NCI-H23 lung was -35.5% (active); in the experiment with NCI-H226 lung it was -56.8% (active); with NCI-H322M lung it was -43% (active); in the experiment on HOP-62 NSCLC, -6.59% (active); in the experiment with NCI-H460 lung it was -48.8% (active); with HOP-92 NSCLC it was -71% (active). Moreover, the growth in the experiment with NCI-H522 lung is -70.3% (active); in the experiment on A549/ATCC NSCLC, -26.5% (active); in the experiment with 786-0 renal, -17.3% (active); with COLO 205 colon, -69.6% (active).

For the compound `S=c1c2ncccc2c(-c2ccccn2)nn1Cc1ccccn1`, the growth in the experiment on NCI-H23 lung was 90.6%; in the experiment with NCI-H226 lung, 104%; in the experiment on NCI-H322M lung, 102%; in the experiment on HOP-62 NSCLC, 85.3%; in the experiment with NCI-H460 lung it was 108%; with HOP-92 NSCLC, 94.7%. The growth in the experiment on NCI-H522 lung was 88.5%; in the experiment on A549/ATCC NSCLC, 81%; in the experiment with 786-0 renal, 96.9%; with COLO 205 colon, 92.8%.

Consider `CCOC(=O)Nc1ccc2c(c1)C(=O)N(CCOC)c1ccccc1O2`, for which the growth in the experiment with NCI-H23 lung is 52%; in the experiment with NCI-H226 lung, 77.1%; with NCI-H322M lung, 43%; with HOP-62 NSCLC it was 43%; in the experiment with NCI-H460 lung it was 23%; in the experiment with HOP-92 NSCLC, 45%. For the same compound, the growth is 18.4% in the experiment on NCI-H522 lung, 44.8% in the experiment on A549/ATCC NSCLC, 45.3% in the experiment on 786-0 renal and 13% in the experiment with COLO 205 colon.

As to `Cc1ccc2nc3[nH]c(=O)[nH]c(=O)c3c(N)c2c1`, the growth in the experiment with NCI-H23 lung is 91.9%; in the experiment on NCI-H226 lung, 100%; with NCI-H322M lung, 73.3%; with HOP-62 NSCLC, 84.3%; in the experiment on NCI-H460 lung it was 81.2%; in the experiment with HOP-92 NSCLC, 76%. Further, the growth in the experiment on NCI-H522 lung was 83.9%; in the experiment on A549/ATCC NSCLC, 89%; with 786-0 renal, 78.7%; in the experiment with COLO 205 colon, 91.2%.

Take `O=C(CSc1nnc(-c2ccc(Cl)cc2)o1)c1ccccc1`: the growth is 88.7% with NCI-H23 lung; 96.3% with NCI-H226 lung; 119% with NCI-H322M lung; 91.1% in the experiment on HOP-62 NSCLC; 105% in the experiment with NCI-H460 lung; 107% in the experiment on HOP-92 NSCLC. Further, the growth in the experiment with NCI-H522 lung was 78.6%; in the experiment on A549/ATCC NSCLC, 73.2%; with 786-0 renal, 92.8%; in the experiment with COLO 205 colon, 108%.

Turning to `CN(C)CCCN(Cc1ccccc1O)C(=S)Nc1ccc(Cl)cc1`, the growth with NCI-H23 lung was 108%; in the experiment on NCI-H226 lung, 94.5%; with NCI-H322M lung, 98.1%; with HOP-62 NSCLC it was 108%; in the experiment with NCI-H460 lung, 102%; in the experiment on HOP-92 NSCLC, 86.8%. The growth is 96% with NCI-H522 lung, 98.1% in the experiment on A549/ATCC NSCLC, 107% in the experiment on 786-0 renal and 113% in the experiment on COLO 205 colon.

For `OC(CNC1CCCC1)Cn1c2ccccc2c2ccccc21` (stereo not given), the growth in the experiment with NCI-H23 lung was 31%; in the experiment with NCI-H226 lung it was 99.5%; in the experiment on NCI-H322M lung, 51%; in the experiment with HOP-62 NSCLC, 50.1%; in the experiment with NCI-H460 lung, 8.53% (active); in the experiment on HOP-92 NSCLC it was 26.2%. The growth in the experiment with NCI-H522 lung is 27.7%; with A549/ATCC NSCLC, 11.1%; with 786-0 renal it was 9.8% (active); in the experiment on COLO 205 colon, -66.2% (active).

For the compound `Cc1ccc(NC(=O)/C=N/O)cc1C`, the growth in the experiment with NCI-H23 lung is 94.6%; in the experiment on NCI-H226 lung it was 53.2%; in the experiment on NCI-H322M lung, 102%; with HOP-62 NSCLC, 92.7%; in the experiment on NCI-H460 lung, 103%; with HOP-92 NSCLC it was 82.3%. Also, the growth is 93% with NCI-H522 lung, 94% with A549/ATCC NSCLC, 101% in the experiment on 786-0 renal and 105% with COLO 205 colon.
